Reference: PMC4336329 (PLoS ONE, 2015)
Screen size: about 310,000 compounds; about 14,000 (4.5%) showed an effect of 50% or more. Effects have a minus sign here. This is one part of a sample in which strong results are shown more often than they occur.

Molecular target: human ether-à-go-go-related gene (hERG) potassium channel (human, UniProt Q12809)
Assay: primary screen, population patch clamp on CHO cells stably expressing hERG; higher = less effect of the substance
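Note: peak tail current of the secondary pulse compared with the same well before compound.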

Sequence of human ether-à-go-go-related gene (hERG) potassium channel (Q12809 whole entry, looked up): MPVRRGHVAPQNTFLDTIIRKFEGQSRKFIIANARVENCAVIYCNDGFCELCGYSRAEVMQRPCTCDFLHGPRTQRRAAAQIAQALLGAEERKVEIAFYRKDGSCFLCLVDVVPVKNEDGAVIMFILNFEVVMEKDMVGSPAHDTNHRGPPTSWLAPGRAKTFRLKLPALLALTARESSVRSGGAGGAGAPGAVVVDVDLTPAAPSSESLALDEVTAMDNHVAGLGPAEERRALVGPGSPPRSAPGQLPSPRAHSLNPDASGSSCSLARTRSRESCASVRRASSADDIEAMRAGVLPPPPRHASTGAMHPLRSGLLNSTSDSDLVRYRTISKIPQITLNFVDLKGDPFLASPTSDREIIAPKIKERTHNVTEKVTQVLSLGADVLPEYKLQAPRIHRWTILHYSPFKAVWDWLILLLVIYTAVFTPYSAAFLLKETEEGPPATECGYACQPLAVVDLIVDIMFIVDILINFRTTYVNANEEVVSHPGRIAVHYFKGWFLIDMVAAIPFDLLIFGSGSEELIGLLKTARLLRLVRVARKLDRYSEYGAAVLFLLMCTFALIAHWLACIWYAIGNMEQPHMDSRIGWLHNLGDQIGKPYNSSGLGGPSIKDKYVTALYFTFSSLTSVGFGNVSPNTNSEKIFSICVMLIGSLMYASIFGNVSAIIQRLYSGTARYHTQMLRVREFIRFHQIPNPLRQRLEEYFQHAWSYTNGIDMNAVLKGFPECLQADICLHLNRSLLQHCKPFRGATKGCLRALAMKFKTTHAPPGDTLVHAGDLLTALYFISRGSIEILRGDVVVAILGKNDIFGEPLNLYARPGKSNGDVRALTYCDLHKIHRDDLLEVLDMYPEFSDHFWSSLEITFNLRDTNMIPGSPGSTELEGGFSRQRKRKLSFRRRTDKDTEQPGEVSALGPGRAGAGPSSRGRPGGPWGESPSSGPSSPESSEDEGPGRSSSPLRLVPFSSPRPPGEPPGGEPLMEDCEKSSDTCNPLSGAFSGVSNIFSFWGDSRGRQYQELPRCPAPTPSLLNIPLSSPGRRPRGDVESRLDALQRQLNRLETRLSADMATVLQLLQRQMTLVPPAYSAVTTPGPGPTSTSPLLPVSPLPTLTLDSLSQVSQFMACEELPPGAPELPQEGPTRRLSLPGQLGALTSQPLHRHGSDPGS

SMILES | hERG current change (%, negative = inhibition) at 10uM [%]
CCc1ccc(NC(=O)CNC(=O)[C@@H]2Cc3ccccc3CN2)cc1 | -19.9
COc1ccc(NC(=O)COc2ccc(CNCCCN3CCOCC3)cc2OC)cc1.Cl | 0.185
CCN(Cc1ccccc1)Cc1c(F)cccc1F | -0.224
COc1ccc(OCC(O)CNC(C)c2ccccc2)cc1.Cl (stereo not shown) | 5.12
Cc1ccc(Nc2nc(NCCCN3CCOCC3)nc(N)c2[N+](=O)[O-])cc1 | -66.1
COc1ccc(Br)cc1/C(C)=N/NC1=NCCN1.Cl | -26.7
Cc1cc2c(cc1C)-c1nnnn1C(C)(C)C2 | 15.2
Cc1noc(/C=C/c2cccs2)c1S(=O)(=O)N1CCC(C(=O)NCCCN2CCCC(C)C2)CC1 (stereo not shown) | -44.5
O=S(=O)(Nc1cccc2ccccc12)c1cccc2nonc12 | 3.98
COCCC1CCCCN1Cc1cn(-c2ccccc2)nc1-c1ccc2c(c1)OCO2 (stereo not shown) | -55.8
Nc1nc2ccccc2n1CCOc1ccccc1Cl | -3.5
CCOc1ccc(-n2c(Cc3ccccc3)nnc2SCc2c(C)noc2C)cc1 | -74.1
Cc1cccc(NC(=S)NC2CC3CCCC(C2)N3Cc2ccccc2)c1C (stereo not shown) | -10.4
CN(C)CC(c1ccccc1)c1ccccc1.Cl | 5.32
O=C(NNC(=O)C1CC=CCC1)c1ccccc1O (stereo not shown) | -4.58
COc1ccc(S(=O)(=O)N2CCCN(Cc3cccc(F)c3)CC2)cc1 | -44.6
N#CCc1c(C#N)c(N)nc(N2CCOCC2)c1C#N | 1.34
COCCNC(=O)c1sc2ncn(CC(=O)Nc3ccc(C)c(Cl)c3)c(=O)c2c1C | 10.5
CCOC(=O)C1(Cc2cccc(OC)c2)CCCN(Cc2cc(OC)c(O)c(OC)c2)C1 (stereo not shown) | -33.7
CCOC(=O)c1c(NC(=O)CSc2nc3ccc(C)cc3[nH]2)sc2c1CC(C)(C)NC2(C)C | -44.3
CCOC(=O)c1c(NC(=O)COc2ccccc2)sc2c1CC(C)(C)NC2(C)C | 14.3
CCOC(=O)c1ccc(NC(=S)N(CCCN2CCN(CC)CC2)Cc2ccco2)cc1 | -76.5

SMILES | hERG current change (%, negative = inhibition) at 10uM [%]
O=C(NC1CC2CCCC(C1)N2C(=O)NC1CCCCC1)c1ccc(F)cc1 (stereo not shown) | 4.98
CCN1C(=O)C(CC(=O)Nc2ccc(OC)cc2)N(CCc2ccccc2)C1=S (stereo not shown) | -1.28
Cc1ccc(C(CNC(=O)Nc2ccc(Cl)cc2)N2CCN(C)CC2)cc1 (stereo not shown) | -76.8
CCOc1ccc(Nc2cc(=O)oc3ccccc23)cc1 | 7.78
COc1cccc(C(=O)C2CCCN(C/C=C/c3ccccc3OC)C2)c1 (stereo not shown) | -68.4
Cc1cc(NC(=O)c2cc([N+](=O)[O-])ccc2Cl)no1 | 8.65
CCc1nc(CN2CCN(Cc3ccc(F)c(F)c3)C(CCO)C2)c(C)[nH]1 (stereo not shown) | 14.2
CCOC(=O)c1[nH]cnc1C(=O)Nc1ccc([N+](=O)[O-])cc1 | 4.57
O=C1CN(CC(=O)Nc2ccc(SC(F)F)cc2)CCN1 | -32.6
O=C(NCCn1cccn1)c1ccc(OC2CCN(CCc3ccccc3)CC2)cc1 | -41.3
CC12CCC(C(=O)Nc3nc4ccc(Br)cc4s3)(OC1=O)C2(C)C (stereo not shown) | -2.78
Cc1ccc(Nc2cc(C)nc3nc(C)nn23)c(C)c1 | 9.08
CCOC(=O)c1cc(-c2ccccc2)nn1CC1CC(c2ccc(Cl)cc2)=NO1 (stereo not shown) | -16.2
N#Cc1ccc(C(=O)OCCc2cc3ccccc3c(=O)o2)cc1 | -29
COc1ccc(N2CCN(C(=O)c3oc4ccccc4c3NC(=O)Cc3cccc(OC)c3)CC2)cc1 | -30.2
CC(C)(c1ccccc1)c1ccc(OCCCN2CCNCC2)cc1.O=C(O)C(=O)O | 3.19
COc1cc(CN2CCC(C(=O)N3CCN(c4ccccc4F)CC3)CC2)cc(OC)c1O.O=C(O)C(=O)O | -3.74
C/C(=N\OCC(=O)Nn1c(C)nc2ccccc2c1=O)c1ccccc1 | -13.8
O=C(C1=C[C@@H](C2CC2)C[C@@H](OCCCCO)O1)N1CCN(Cc2ccc3c(c2)OCO3)CC1 | -11.1
CCOc1ccc(S(=O)(=O)N2CCC(C(=O)NCc3ccccc3CN3CCCC3)CC2)cc1 | -64.3
C/C(=N\Nc1ncnc2sc(C)c(C)c12)c1ccccn1 | -35.5
C(=C\c1ccccn1)/c1ccccn1 | 24.4

SMILES | hERG current change (%, negative = inhibition) at 10uM [%]
COc1cc(-c2nnc(COC(=O)c3ccc(C)o3)o2)cc(OC)c1OC | 7.46
O=C(NCCS(=O)(=O)N1CCc2ccccc2C1)c1ccccc1 | -23
CCOCCCNC(=S)NC1CC2CCC(C1)N2Cc1ccccc1 (stereo not shown) | -23
CCCCOc1ccc(/C(O)=C2/C(=O)C(=O)N(CCCOC)C2c2ccncc2)cc1 (stereo not shown) | 18.2
COc1ccc(CN2CCOCC2)cc1 | 10.7
Cc1ccc(S(=O)(=O)CCC(=O)c2ccc(F)cc2)cc1 | 8.7
CCOC(=O)c1cnc(Nc2nc3ccccc3o2)nc1CSc1nnc(C)s1 | -5.06
CCOC(=O)N1CCN(CC(O)COc2ccc(-c3ccccc3)cc2)CC1.Cl (stereo not shown) | -60.3
Cc1c(N=C/C=C2\N(C)c3ccccc3C2(C)C)c(=O)n(-c2ccccc2)n1C | -53.7
CCc1cc2c(NC(Cc3c[nH]c4ccccc34)C(=O)O)nc(C)nc2s1 (stereo not shown) | 31.3
Cc1ccc(N(C)S(=O)(=O)c2ccc(-c3cnc(C4CC4)o3)cc2)cc1 | 8.38
CNC(=O)CSCCn1c(SCC(=O)NC)nc2ccccc2c1=O | 13.1
CCOC(=O)CSc1nnc(-c2cc(OC)c(OC)c(OC)c2)o1 | 12.1
O=C(Nc1cccc(S(=O)(=O)N2CCCCC2)c1)C1CCC1 | 3.43
Cc1ccc(-c2ccc(=O)n(CC(=O)NCc3ccco3)n2)cc1 | -10
CCc1noc(C)c1C(=O)Nc1nnc(C(CC)CC)s1 | -16.9
O=C(Nc1oc2ccccc2c(=O)c1-c1ccc(Cl)cc1)c1ccco1 | -20.4
CC(=O)Nc1cc(C(C)C)c(O)c(C(C)C)c1 | -4.37
CN1CCN(C(=O)CCn2c(=O)c3cccn3c3cccnc32)CC1 | 8.62
O=C(CCc1nnc(-c2ccc3c(c2)OCO3)o1)N1CCC(c2ccc(F)cc2)C1 (stereo not shown) | -56
CCC(C)C(=O)Nc1ccc([N+](=O)[O-])cc1OC (stereo not shown) | 4.15
Cc1cc(Nc2ccccc2C(=O)O)n(-c2ccc([N+](=O)[O-])cc2)n1 | 4.19

SMILES | hERG current change (%, negative = inhibition) at 10uM [%]
CN(C)CCCN(C(=O)c1ccc(Cl)s1)c1nc2cc3c(cc2s1)OCO3 | -69
O=C(Nc1ccccc1[N+](=O)[O-])c1ccc(S(=O)(=O)N2CCCC2)cc1 | 1.84
Cc1ccnc(NCc2ccccc2O)c1 | 14.6
COc1ccc(CCn2c(=N)c(C(=O)NC3CCCC3)cc3c(=O)n4cccc(C)c4nc32)cc1 | -77.8
Cc1ccc2c(c1)nnn2C1CCN(CC(=O)N2CCN(c3ccc(F)cc3)CC2)CC1 | -70.3
Cc1cc(C)c2nc(N3CCC(C(=O)N4CCCC4)CC3)sc2c1 | -67.7
CCCCn1c(SCC(N)=O)nc2c(sc3ccccc32)c1=O | -12.4
N=c1oc2ccc(Br)cc2cc1C(=O)NCc1ccc(F)cc1 | 5.37
CCCCNC(=O)c1cc2ccccc2s1 | 10.8
Cn1ccnc1SCC(=O)Nc1nc2ccccc2s1 | -25.1
OC(CSc1ccccc1Cl)CN1CCN(c2ccc(F)cc2)CC1 (stereo not shown) | -57.4
CCN(CC(=O)Nc1ccc(S(=O)(=O)N2CCOCC2)cc1)Cc1ccccc1 | -16.5
NC(=S)N/N=C/c1coc2ccc(F)cc2c1=O | 10.3
O=C(NCCCl)Nc1cc([N+](=O)[O-])ccc1Cl | 16.9
O=C(Nc1cccc(Cl)c1)OCc1cncs1 | -2.42
Cc1ccc(S(=O)(=O)CCC(=O)N2CCN(c3ccc([N+](=O)[O-])cc3)CC2)cc1 | -70.8
CCc1ccc(NC(=O)C2CCN(S(=O)(=O)c3ccc4c(c3)NC(=O)C(C)S4)CC2)cc1 (stereo not shown) | 19.2
CC[N+]12CCC(CC1)C(=C(c1ccccc1)c1ccccc1)C2.[Br-] | -73.6
CCCn1c(N2CCN(C(=O)Nc3ccc(Cl)cc3)CC2)nc2ccccc21 | -16.8
O=C(CSc1ncnc2c1cnn2-c1cccc(Cl)c1)NCC1CCCO1 (stereo not shown) | 7.88
CCC(C)NC(=O)CS(=O)Cc1nc(-c2cccc(OC)c2)oc1C (stereo not shown) | 2.84
O=C(c1nn(-c2ccccc2)c(=O)c2ccccc12)N1CCN(c2ccccn2)CC1 | -16.5
